Inconclusive results are not listed. Activity calls are given as the source filed them. How the source made its calls: active means hit-call score of the fitted dose curve at least 0.9, where 1 is the maximum; inconclusive means response in the unintended direction; inactive means score below 0.9.

The test system of the experiment is rainbow trout Peroxisome Proliferator-activated Receptor alpha (PPARa), gene 110490141. Description: ATG_rtPPARa_EcoTox2: Attagene TRANS-FACTORIAL EcoTox-2 HepG2 Assay for rainbow trout Peroxisome Proliferator-activated Receptor alpha (PPARa). The method, then:
ATG_EcoTox2 is a cell-based, multiplexed assay created by modifying the existing Attagene TRANS-FACTORIAL system to include a panel of nuclear receptors from some or all the following species: human (Homo sapiens), african clawed frog (Xenopus laevis), rainbow trout (Oncorhynchus mykiss), japanese medaka (Oryzias latipes), and zebrafish (Danio rerio). The ECOTOX2-FACTORIAL format uses HepG2, a human liver cell line, with measurements taken at 24 hours after chemical dosing in a 24-well plate. ATG_rtPPARa_EcoTox2 is one of 29 assay components calculated in the ATG_EcoTox2 assay. It is designed to make measurements of mRNA induction, a form of inducible reporter, as detected with fluorescence intensity signals by Reverse transcription polymerase chain reaction (RT-PCR) and Capillary electrophoresis technology.The assay endpoint […] was analyzed in the positive analysis fitting direction relative to DMSO as the negative control and baseline of activity. Using a type of inducible reporter, measures of mRNA for gain-of-signal activity can be used to understand the reporter gene at the transcription factor-level as they relate to the gene PPARa. Furthermore, this assay endpoint can be referred to as a primary readout, because this assay has produced multiple assay endpoints where this one serves a reporter gene function. To generalize the intended target to other relatable targets, this assay endpoint is annotated to the nuclear receptor intended target family, where the subfamily is non-steroidal.
Human liver HepG2 cells are transiently transfected with multiple reporter transcription units (MRTUs) in 6-well plates using FuGene 6 reagent (Roche; 3 ml FuGene/1 mg DNA). The MRTU constructs are regulated by a cis-regulating element (promoter). Each RTU expresses a GAL4-UAS that regulates the transcription of a nearby target reporter gene sequence. A major difference between the CIS and TRANS system is that in CIS activities of endogenous TFs are measured, whereas the TRANS assay evaluates changes in activities of exogenous, chimeric NR-Gal4 proteins. […] At the end of 24 hour incubation, total RNA was isolated using TriZol reagent (Invitrogen). The isolated RNA is then reverse-transcribed using oligo(dT) primer and Mo-MLV reverse transcriptase (Invitrogen) with DNAse I (Ambion) treatment for 30 min. The one-tenth of the produced cDNA was amplified by PCR using Taq DNA polymerase (Invitrogen) and two reporter sequence-specific primers. The PCR products were fluorescently labeled by primer extension with 6-arboxyfluorescein (6-FAM) 5'-labeled reporter sequence-specific primer (2 min at 95 C, 20 s at 68 C and 10 min at 72 C) and these products were digested with 5U of HpaI (New England Biolabs) for 2h at 37 C. The fragments were purified using Qiaquick PCR columns (Qiagen), analyzed on an ABI 3130xL genetic analyzer (Applied Biosystems) with peak positions identified by using a set of X-rhodamine (ROX)-labeled MapMarker1000 molecular weight standards (BioVentures). The raw capillary electrophoresis data was processed using Attagraph software (Attagene).
One may read the AC50 as the concentration at which the activity in the assay is half-maximal. Consider `Cc1ccc(C)c(OCCCC(C)(C)C(=O)O)c1`, for which the AC50 was 10.4 µM (active).
As to `Cc1nc(-c2ccc(C(F)(F)F)cc2)sc1C(=O)NCc1ccc(OC(C)(C)C(=O)O)cc1`, the AC50 is 0.0823 µM (active).
As for `C[C@@H]1C[C@H]2[C@@H]3CCC4=CC(=O)C=C[C@]4(C)[C@@]3(F)[C@@H](O)C[C@]2(C)[C@@]1(O)C(=O)COP(=O)(O)O`, the compound was classed as inactive.
As to `CC(C)OC(=O)C(C)(C)Oc1ccc(C(=O)c2ccc(Cl)cc2)cc1`, the result was inactive.
Take `CN(CCOc1ccc(CC2SC(=O)NC2=O)cc1)c1ccccn1` (configuration not stated): the AC50 was 6.15 µM (active).
For `Cc1cccc(Nc2cc(Cl)nc(SCC(=O)O)n2)c1C`, the AC50 was 25 µM (active).
In the case of `CC(C)(Oc1ccc(Cl)cc1)C(=O)O`, the result was inactive.
For the compound `CC(C)(Oc1ccc(CCNC(=O)c2ccc(Cl)cc2)cc1)C(=O)O`, the AC50 is 41.3 µM (active).
On to `CC(c1cc2ccccc2s1)N(O)C(N)=O` (configuration not stated), for which the compound was called inactive.
In the case of `C[C@]12C=CC(=O)C=C1CC[C@@H]1[C@@H]2C(=O)C[C@@]2(C)[C@H]1CC[C@]2(O)C(=O)CO`, the compound was classed as inactive.
Turning to `C=C(c1ccc(C(=O)O)cc1)c1cc2c(cc1C)C(C)(C)CCC2(C)C`, the call was inactive.
With `CC(C)(Oc1ccc(C2CC2(Cl)Cl)cc1)C(=O)O` (configuration not stated), the AC50 is 75.3 µM (active).

These data come from PubChem BioAssay AID2284347 (EPA ToxCast).
